# Screening data (PubChem BioAssay)
# PLC-beta3 inh: inhibitors of human phospholipase C beta3 | Q01970 | Purified PLC-beta3, fluorogenic substrate, fluorescence | inhibition, % at 12.2 µM | actives 0.18% (n = 370,000); in the data active means inhibition above about 11%;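 further: 0% = median of compound wells on plate and 100% = full blocker control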
# Target sequence (Q01970 whole entry, looked up): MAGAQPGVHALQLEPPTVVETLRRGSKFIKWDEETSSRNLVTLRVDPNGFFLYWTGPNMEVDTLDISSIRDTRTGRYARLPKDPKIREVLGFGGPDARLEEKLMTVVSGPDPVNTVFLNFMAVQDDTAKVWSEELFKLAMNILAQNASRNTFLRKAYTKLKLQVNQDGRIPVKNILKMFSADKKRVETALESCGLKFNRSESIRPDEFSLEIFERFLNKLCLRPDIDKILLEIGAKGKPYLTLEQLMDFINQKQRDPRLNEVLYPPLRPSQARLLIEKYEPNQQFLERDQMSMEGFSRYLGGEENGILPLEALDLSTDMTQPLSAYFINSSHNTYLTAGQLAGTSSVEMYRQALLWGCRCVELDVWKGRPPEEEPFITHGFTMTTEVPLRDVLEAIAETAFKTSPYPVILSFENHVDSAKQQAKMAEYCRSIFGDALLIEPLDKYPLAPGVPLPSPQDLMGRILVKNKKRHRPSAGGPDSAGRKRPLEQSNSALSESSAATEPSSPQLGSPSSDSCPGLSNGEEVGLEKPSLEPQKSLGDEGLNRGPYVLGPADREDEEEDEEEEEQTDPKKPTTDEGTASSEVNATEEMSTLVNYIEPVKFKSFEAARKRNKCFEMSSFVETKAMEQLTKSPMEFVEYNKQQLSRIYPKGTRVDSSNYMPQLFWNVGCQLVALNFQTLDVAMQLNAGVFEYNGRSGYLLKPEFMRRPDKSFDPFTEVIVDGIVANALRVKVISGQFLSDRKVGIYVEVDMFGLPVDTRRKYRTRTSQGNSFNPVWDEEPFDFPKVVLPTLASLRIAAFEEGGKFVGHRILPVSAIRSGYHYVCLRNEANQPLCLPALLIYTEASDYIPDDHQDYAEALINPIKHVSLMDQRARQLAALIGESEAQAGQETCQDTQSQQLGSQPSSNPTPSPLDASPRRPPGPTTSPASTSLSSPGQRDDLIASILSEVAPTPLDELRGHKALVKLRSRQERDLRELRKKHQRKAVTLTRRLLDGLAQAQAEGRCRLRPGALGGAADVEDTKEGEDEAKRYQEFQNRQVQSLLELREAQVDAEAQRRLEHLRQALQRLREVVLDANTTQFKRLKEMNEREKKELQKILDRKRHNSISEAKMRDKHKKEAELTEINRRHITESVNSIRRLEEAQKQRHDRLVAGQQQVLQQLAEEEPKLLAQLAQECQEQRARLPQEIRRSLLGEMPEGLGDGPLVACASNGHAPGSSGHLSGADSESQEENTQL
# HIF activator: HIF pathway transcriptional activation; U2OS HRE-luciferase reporter, luminescence; normalized: DMSO 0%, desferrioxamine 100%; activation, % at 7.5 µM (by protocol); actives 0.32% (n = 300,000); AID 1910;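 active means mean activation of at least 10% of the iron chelator positive control signal, with at least half of replicates also reaching 10%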
# PLCg1 inh: inhibitors of human phospholipase C gamma1 | P19174 | purified PLC-gamma1, fluorogenic substrate, fluorescence | inhibition, % at 12.2 µM | actives 0.84% (n = 370,000); in the data active means inhibition above about 9.5%
# sPLA2-III inh: Blocks human group III sPLA2 activity; Q9NZ20; QFRET BODIPY PC-A2 liposome hydrolysis, fluorescence; inhibition, % at 12.2 µM; actives 0.56% (n = 370,000); AID 743126;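 active means inhibition above mean plus 3 SD of compounds lying within the high and low control bounds, cut at about 19% in these data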;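 further: 0% = median of test compound wells and 100% = no enzyme DMSO wells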
# Yeast superoxide: yeast age-related superoxide inhibition as caloric restriction mimetic. S. cerevisiae aged cells, superoxide DHE fluorescence; hits give low values. superoxide response (% of plate mean), % at 10 µM. actives 0.18% (n = 330,000). AID 2690;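 active means superoxide response under a set limit, about three screen SD below normal, cut at about 65% in these data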;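 further: yeast aged for seven days with compound at 30 °C before DHE staining; 100% = average MFI of all compound-treated wells on the plate with controls excluded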
# AHR activator: human AHR activation; P35869; actives 2.5% (n = 320,000); activation, % at 5 µM; AHR-responsive luciferase reporter cells, luminescence; in the data active means activation above about 47%;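 further: 0% = vehicle wells and 100% = reference agonist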
# hGIII sPLA2 conf: human GIII-sPLA2 inhibition, confirmation; recombinant hGIII-sPLA2, BODIPY PC-A2 QFRET fluorescence; AID 743280; actives 34% (n = 2,000); shares compounds with sPLA2-III inh; inhibition, % at 12.2 µM;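 active means mean inhibition across triplicates above the hit cutoff set in the earlier primary screen, cut at about 19% in these data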;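 further: 0% = enzyme with DMSO and 100% = DMSO wells lacking enzyme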
# 535nm interf: optically interferes with 535nm fluorescence in sPLA2 counter-screen | shares compounds with sPLA2-III inh | BODIPY FL product fluorescence interference, QFRET | actives 8.5% (n = 2,000) | inhibition, % at 12.2 µM | AID 743282;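 active means average inhibition above the solvent-only control mean plus 3 SD, cut at about 6% in these data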;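 further: 0% = DMSO with substrate plus product and 100% = DMSO with substrate alone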
# 535nm interf DR: counter-screen for HGIII-sPLA2 inhibitors: 535nm fluorescence interference, dose response. 240 tested, under 10 active. IC50, µM. shares compounds with sPLA2-III inh. AID 743455. BODIPY FL product fluorescence interference, cell-free;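 active means IC50 at or below 10 µM; inactive means IC50 above 10 µM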
# An asterisk follows results filed as active; i = inactive; nt = no result shown; ! = a repeat was not active. Only some compounds are listed: those with a hit (about 3.9% of all), similar ones and a draw of the others.
SMILES,PLC-beta3 inh,HIF activator,PLCg1 inh,sPLA2-III inh,Yeast superoxide,AHR activator,hGIII sPLA2 conf,535nm interf,others
CCN1C(=NCCCOC(C)C)N[C@@H](c2ccccc2)[C@H](C(=O)OC)[C@H]1C,0,nt,3,19*,93,0,1,-12,
CC(C)Oc1cc(F)ccc1-c1cc(C(=O)NCc2cccnc2)[nH]n1,1,nt,0,-10,nt,nt,nt,nt,
c1ccc(CNc2ncnc3c2cnn3-c2ccccc2)cc1,3,4,7,5,100,1,nt,nt,
COc1ccc(O)c(/C=N/Nc2nc3ccccc3[nH]2)c1,-30,1,-21,10,100,24,nt,nt,
O=C(c1ccc(Cl)cc1)C1CCCN(Cc2cccn2-c2cccnc2)C1 (stereo not given),-1,0,3,-12,102,20,nt,nt,
CC1(C)CC(=O)N(CC(=O)N2CCN(Cc3ccc4c(c3)OCO4)CC2)c2ccccc2S1(=O)=O,-1,nt,0,10,nt,nt,nt,nt,
O=c1c2c3c(sc2nc(N2CCNCC2)n1CCc1ccccc1)CCCCC3,-5,0,4,20*,95,0,2,-32,
Cc1cc(NCCCN(C)C)n2c(nc3ccccc32)c1C#N,i,1,i,9,82,11,nt,nt,
O=C(NCc1ccco1)C(=O)N1CCCC1,0,0,2,3,99,0,nt,nt,
COc1ccc(-n2cc(-c3ccccc3)[nH]c2=S)cc1,4,2,7,19*,90,55*,41*,2,535nm interf DR=>122
Oc1ccccc1/C=N/Nc1nccnc1Cl,-13,127*,-11,24*,90,12,2,8.6*,
NC(c1csc(Nc2ccc(C(=O)NCCCO)cn2)n1)C1CCCCC1 (stereo not given),-38,nt,-26,23*,nt,nt,7,-19,
COc1ccc(NC(=S)NNC(=O)c2nnn(-c3ccccc3)c2C)cc1,2,1,4,35*,96,-1,42*,-1,535nm interf DR=>122
O=C(NNC(=O)c1ccc(Cl)cc1Cl)c1csc(-c2cccnc2)n1,-6,0,1,2,84,7,nt,nt,
CC(=O)Nc1ccc(NC(C)=C(C#N)C#N)cc1,1,0,-2,20*,95,-1,-1,-3,
CCOc1cccc(-c2c(C(=O)N/N=C(\C)c3ccncc3)nnn2-c2nonc2N)c1,-10,0,1,-3,104,16,nt,nt,
COc1ccc(S(=O)(=O)N2CCOCC2)cc1NC(=O)COc1ccc(C(C)=O)cc1OC,-1,nt,-4,-3,nt,nt,nt,nt,
Fc1cnc(N2CCN(c3ccccc3)CC2)nc1N1CCN(c2ccccc2)CC1,1,0,0,21*,100,-5,-1,-7,
COC(=O)c1ccc(C=NNC(=O)c2cc(-c3ccc(C)c(C)c3)n[nH]2)cc1,3,nt,5,3,nt,nt,nt,nt,
Cc1ccc(NC(=O)/C(C#N)=C/c2cc(C)n(-c3ccc(N4CCOCC4)c([N+](=O)[O-])c3)c2C)c(C)c1,-2,1,0,3,103,-3,nt,nt,
Cc1cc(C)cc(NC(=O)Cn2cc3c(n2)CCCCC3)c1,nt,0,nt,nt,85,13,nt,nt,
COc1ccccc1Nc1nc(-c2c(C)[nH]c3ccccc23)cs1,-34,nt,-30,20*,114,15,20*,9.8*,
CC(=O)Nc1ccc(S(=O)(=O)NC2=C(N3CCN(Cc4ccccc4)CC3)C(=O)c3ccccc3C2=O)cc1,-1,1,4,21*!,159,2,25*,-6,
COC(=O)c1ccc2nc(-c3cccc(Br)c3)c(Cc3cccc(Cl)c3)n2c1,-31,nt,-21,-1,nt,nt,nt,nt,
CCOC(=O)C(=CNc1ccc(C(F)(F)F)cc1)C(=O)OCC,-5,0,1,11,115,-5,nt,nt,
SMILES,PLC-beta3 inh,HIF activator,PLCg1 inh,sPLA2-III inh,Yeast superoxide,AHR activator,hGIII sPLA2 conf,535nm interf,others
Cc1nn(C)cc1-c1n[nH]c(=S)n1-c1ccc(F)cc1,2,0,0,29*,91,0,4,-3,
S=c1[nH]nc(Cc2ccc(Cl)cc2)o1,-4,nt,2,22*,116,0,8,-6,
COc1cccc(-n2sc3c(c2=S)-c2cc(OC)ccc2NC3(C)C)c1,8,0,3,27*,96,24,17,0,
CCn1c(CSCc2ccc(Cl)cc2)n[nH]c1=S,1,0,5,19*,99,0,26*,3,
Cc1c(C(=O)N(C)C(C)c2ccncn2)oc2c(F)cccc12 (stereo not given),-5,2,1,4,93,7,nt,nt,
CC1(C(=O)NC(=S)NNC(=O)c2ccncc2)CCCCC1,-3,0,-2,26*,102,6,20*,-11,
O=C(/C=C/c1cccs1)NC(=S)NNC(=O)c1ccccc1O,1,1,-3,42*,83,3,32*,3,535nm interf DR=>122
CCn1c(SCC(=O)c2ccc3c(c2)OCCO3)nnc1-c1ccco1,4,0,-5,-17,102,13,nt,nt,
Nc1ccc(Cl)c(NC(=O)c2cccs2)c1,4,0,9,0,81,33,nt,nt,
COc1cccc2sc(Nc3nc(-c4cc5ccccc5oc4=O)cs3)nc12,-27,1,-17,-4,112,5,nt,nt,
CCOC(=O)Nc1ccc2c(c1)[C@]1(CC(=O)N(CC(C)C)C1c1ccccc1)C(=O)N2C (stereo not given in full),-6,nt,-3,-2,nt,nt,nt,nt,
COC(=O)C1CC(=O)c2sccc2C1 (stereo not given),1,-2,6,20*,107,5,0,-4,
COCCCNc1nc2c(-c3ccc(C)cc3)nnn2c2ccccc12,-190,0,-148,16,106,17,nt,nt,
O=C(NCCCn1ccnc1)c1ccc(Cl)cc1,-1,5,5,21*,83,26,-4,-6,
CCOC(=O)c1ccc2c(c1)C(=O)N(C1CCCCC1)C2=O,2,0,2,20*,110,0,3,-8,
O=C(NNC(=S)Nc1ccc(Br)cc1)c1cccnc1,-8,1,-1,19*,87,2,31*,-1,535nm interf DR=>122
O=C(CSc1nnc(-c2ccncc2)o1)Nc1nncs1,-13,0,-7,2,95,0,nt,nt,
O=[N+]([O-])c1ccc(Cl)cc1N/N=C/c1ccncc1,-6,2,1,20*,94,11,9,1,
